The nature of assay [1]: NCI Yeast Anticancer Drug Screen. Data for the rad50 strain (AID 155).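 Note: 0% = growth of vehicle-only cultures of the same strain.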 The conditions noted are these: S. cerevisiae rad50 strain growth inhibition; at 50.0 µM; hits give high values. Put shortly: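 Growth of the mutant yeast was measured after compound exposure and referenced to vehicle-treated cultures.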
The nature of assay [2]: NCI Yeast Anticancer Drug Screen. Data for the mec2-1 strain (AID 157). The conditions noted are these: S. cerevisiae mec2-1 strain, at 50.0 µM, hits give high values. Put shortly:
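mec2-1 yeast strain, carrying an alteration in DNA damage repair or cell cycle control, was exposed to compounds; growth inhibition was measured relative to vehicle-treated controls.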

A short description of assay [3]: NCI Yeast Anticancer Drug Screen. Data for the sgs1 mgt1 strain (AID 161).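 Note: 0% = growth of cultures given vehicle only.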 The conditions noted are these: S. cerevisiae sgs1 mgt1 strain, at 50.0 µM, hits give high values. Put shortly: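 Percent growth inhibition was derived by comparing compound-exposed mutant yeast with vehicle-exposed cultures. The strain carries alterations in DNA damage repair.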
Assay [4] in a line: NCI Yeast Anticancer Drug Screen. Data for the cln2 rad14 strain (AID 165).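 Note: 0% = growth equal to vehicle treated cultures.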 The conditions noted are these: S. cerevisiae cln2 rad14 strain, at 50.0 µM, hits give high values. The essentials: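 Yeast carrying cln2 and rad14 alterations (cell cycle control and DNA damage repair) were exposed to compounds. Growth inhibition was measured against vehicle-treated controls.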
Assay [5] can be described thus: NCI Yeast Anticancer Drug Screen. Data for the bub3 strain (AID 167). The conditions noted are these: S. cerevisiae bub3 mutant strain, at 50.0 µM, hits give high values. The essentials:
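Whole-cell yeast assay. The mutant strain was incubated with compounds, and growth inhibition was determined by comparison with vehicle-treated cells.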

The nature of assay [6]: NCI Yeast Anticancer Drug Screen. Data for the mlh1 rad18 strain (AID 175). The conditions noted are these: S. cerevisiae mlh1 rad18 strain growth inhibition; at 50.0 µM; hits give high values. Put shortly: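 Growth inhibition of the yeast strain was measured after compound exposure and expressed relative to vehicle-treated controls. The strain carries defined defects in DNA damage repair.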

About 79,000 compounds went through this panel and 15% of them were active in at least one assay; those are over-represented in the sample as a whole. Values without a mark were called inactive. Calls of active or inactive are those of the source. Cut-off read from the data, not from the text of the source: active = growth inhibition above about 70%; inactive = the rest.

Consider `CN(C)CCCNc1ccc2ncn3c4ccccc4c(=O)c1c23`, for which the growth inhibition in assay [1] is -2.15%; in assay [2], 6.2%; in assay [3] it was -3.35%; in assay [4], 20.9%; in assay [5] it was 1.5%; in assay [6], 22.4%.
For `O=C(Nc1ccc(F)cc1)C(Br)C(Br)c1ccccc1` (stereo not given), the growth inhibition is 91% (active) in assay [1]; 88.2% (active) in assay [2]; 93.9% (active) in assay [3]; 49% in assay [4]; 81.5% (active) in assay [5]; 95.5% (active) in assay [6].
For the compound `c1ccc2c(c1)C1OC2c2ccccc21`, the growth inhibition in assay [1] is -30.2%; in assay [2], -20.3%; in assay [3], -26.4%; in assay [4] it was -26.3%; in assay [5], -0.4%; in assay [6], -1.25%.
With `O=CC(NC(=O)N(CCF)N=O)C(O)C(O)C(O)CO` (stereo not given), the growth inhibition in assay [1] was -15%; in assay [2], -4.05%; in assay [3], 2.5%; in assay [4] it was -15.6%; in assay [5] it was 1.3%; in assay [6], -44.4%.
As to `COc1ccccc1N=NNc1ccc(S(=O)(=O)NC(C)=O)cc1`, the growth inhibition was 14.9% in assay [1]; -28.5% in assay [2]; -1.1% in assay [3]; -0.6% in assay [4]; -15% in assay [5]; 0.55% in assay [6].
`Nc1ccc(C(=O)NN2C(=O)C(Cl)C2c2ccccc2Cl)cc1` (stereo not given): the growth inhibition in assay [1] is 45.2%; in assay [2], 32.7%; in assay [3], 27.9%; in assay [4], 38.8%; in assay [5], 38.3%; in assay [6], 31.5%.
On to `O=C(O)CN1CCSc2ccccc2CN(CC(=O)O)CCSc2ccccc2C1`, for which the growth inhibition in assay [1] was 4.5%; in assay [2] it was 3.1%; in assay [3] it was -2.6%; in assay [4], -32%; in assay [5] it was 12.7%; in assay [6] it was -8%.
Consider `COc1c([N+](=O)[O-])ccc(C(OC(C)=O)OC(C)=O)c1OC(C)=O`, for which the growth inhibition in assay [1] is 33.9%; in assay [2], 23.1%; in assay [3], 55.8%; in assay [4], 2.35%; in assay [5], 31.9%; in assay [6] it was 29.4%.
For `CC1([N+](=O)[O-])COC2(CCCCC2)OC1`, the growth inhibition in assay [1] is 18.2%; in assay [2], 9.75%; in assay [3], -6.1%; in assay [4], -22.1%; in assay [5], 4.3%; in assay [6] it was 24.2%.
In the case of `Nc1ccc(C(=O)O)c(O)c1.Nc1ccc(C(=O)O)c(O)c1.[Cu]`, the growth inhibition is -13.4% in assay [1]; 2.4% in assay [2]; -20.3% in assay [3]; 3.6% in assay [4]; -1.95% in assay [5]; -5.05% in assay [6].
For the compound `CC(=O)Nc1cc(Cl)cc2c1[nH]c(=O)c1ccccc12`, the growth inhibition in assay [1] was 9.75%; in assay [2], 5.35%; in assay [3], -2%; in assay [4] it was -7%; in assay [5] it was 9.25%; in assay [6], 1.05%.
Consider `Cn1cc(NC(=O)c2cc(NC(=O)CCCCCC(=O)Nc3cc(C(=O)Nc4cc(C(=O)NCCC(=N)N)n(C)c4)n(C)c3)cn2C)cc1C(=O)NCCC(=N)N`, for which the growth inhibition in assay [1] was -14.1%; in assay [2], -14.9%; in assay [3], -17.6%; in assay [4], -1.35%; in assay [5], -24.4%; in assay [6] it was -3.6%.
With `CCc1cc2c(oc3cc(C)ccc32)c(=O)n1C`, the growth inhibition in assay [1] is -12.4%; in assay [2] it was -7.7%; in assay [3], -13.8%; in assay [4], 13.5%; in assay [5] it was -14.2%; in assay [6], -8.75%.
Turning to `CC(C)(C)OC(=O)N[C@H]1CCN(C2CCCCC2)C1=O`, the growth inhibition in assay [1] was -34.9%; in assay [2], -10.1%; in assay [3], -22.1%; in assay [4], 7.75%; in assay [5], -6.4%; in assay [6] it was -62.5%.
In the case of `CC(=O)C(C)C(=O)N1C(=O)N(C)C2(C)N(C)C(=O)NC12C` (stereo not given), the growth inhibition in assay [1] is 2.05%; in assay [2], -45.3%; in assay [3], -24.3%; in assay [4] it was 8.4%; in assay [5] it was -5.8%; in assay [6] it was 7.3%.
On to `CCOC(=O)c1ccc(-c2cccs2)[nH]1`, for which the growth inhibition was -35.3% in assay [1]; -1.25% in assay [2]; 3.95% in assay [3]; -1.25% in assay [4]; 27% in assay [5]; -11.9% in assay [6].
As for `Cc1cn(C2CC(NO)C(CO[Si](C)(C)C(C)(C)C)O2)c(=O)[nH]c1=O` (stereo not given), the growth inhibition is -3.75% in assay [1]; -0.25% in assay [2]; -3.45% in assay [3]; -3.9% in assay [4]; -30.4% in assay [5]; -35.7% in assay [6].
With `COc1ccccc1-n1c(NN)nc2ccc(Br)cc2c1=O`, the growth inhibition in assay [1] is 55.6%; in assay [2], 13.4%; in assay [3], 27.4%; in assay [4], 13.2%; in assay [5], 27.2%; in assay [6], -12.4%.
Take `c1ccc(C(N=NC(c2ccccc2)c2ccccc2)c2ccccc2)cc1`: the growth inhibition was 4.4% in assay [1]; -10.3% in assay [2]; 3.75% in assay [3]; -18.3% in assay [4]; -21.8% in assay [5]; 16.8% in assay [6].
For the compound `Cc1cc(N=Cc2c(CO)cnc(C)c2O)c(N=Cc2c(CO)cnc(C)c2O)cc1C.[Zn]`, the growth inhibition in assay [1] was 5.9%; in assay [2] it was -8%; in assay [3], 5.6%; in assay [4] it was -3.15%; in assay [5] it was -2.1%; in assay [6], 0.9%.

Values taken from PubChem BioAssay (NCI).
